Values joined by “and” are separate entries in the source; they are usually repeats but may differ in a detail not shown here. Equal values may be shown once. Results filed as inconclusive are left out. Where a structure was tested more than once in an assay, its records may differ in their call. Active and inactive are the calls of the source. Unless noted, calls follow the shape of the dose curve; as a rule, active = well fitted curve in the direction sought with a large enough effect; inconclusive = small, poorly fitted or top-dose-only effect, or another doubt; inactive = no such curve, though single readings can be large; an effect the other way counts as inactive or inconclusive.

The nature of assay [1]: NS1 protein of Zika virus - qHTS assay to identify small molecule inhibitors in human HEK 293 cells (AID 1347053). Also: nearly all actives have a fitted effect of over 55% in size. Also: potency is read from the fitted curve at half-maximal effect. Summed up:
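HEK 293 cells pretreated with compound for 1 h, then infected with ZIKV MR766 (MOI 0.5) for 24 h at 37 C. NS1 detected by TR-FRET with two anti-NS1 antibodies; normalized to uninfected (0%) and infected (100%) wells.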
On the technique in general: Quantitative high-throughput screening tests each substance at several concentrations.

The target in assay [2] is Tyrosine-protein phosphatase non-receptor type substrate 1 (Homo sapiens) + Leukocyte surface antigen CD47 (Homo sapiens) (UniProt P78324+Q08722). Description: CD47-SIRPalpha protein protein interaction - HTRF assay qHTS validation (AID 1347058; active = well fitted curve in the direction sought with a large enough effect in the signal ratio, not every such curve was filed as active; the % refers to the signal ratio;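 also: recombinant soluble extracellular CD47 with His tag and biotinylated SIRPalpha domains; series mostly up to about 38 µM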). Summed up:
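TR-FRET read (Ch1/Ch2 ratio) of soluble extracellular CD47 and Avi-biotinylated SIRPalpha domains in PBS pH 7.4 with 0.05% IGEPAL; 7-point compound titration. Sequential 30 min room-temperature steps; non-biotinylated SIRPalpha as control inhibitor.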
(In general: Time-resolved FRET reads energy transfer from a long-lived donor to a nearby acceptor.)

Assay [3] concerns the target Parathyroid hormone/parathyroid hormone-related peptide receptor (Homo sapiens) (UniProt Q03431). The assay is described as follows: qHTS for PTHR1 Agonists: Optimization Screen against the NCGC LOPAC library (AID 1347079).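 Also: GloSensor cAMP luminescence in HEK-293 GP2 cells expressing human PTHR1 with IBMX.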 The method in brief:
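Agonist readout: GloSensor cAMP luminescence, read after 15 min at room temperature. HEK-293-derived GP2 line carries PTHR1; compounds tested as a titration for 1 hr at 37C in presence of IBMX. M-PTH (1-15) served as control.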

Assay [4] in a line: qHTS of pediatric cancer cell lines to identify multiple opportunities for drug repurposing: Primary screen for TC32 cells (AID 1347089). Also: nearly all actives have a fitted effect of over 60% in size. The method in brief: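 Luminescent CellTiter-Glo read-out of metabolically active TC32 cells after 48 h compound exposure. Primary: MIPE 11-point, 0.78 nM–46 µM; NPC 8-point, 0.59 nM–46 µM. Confirmatory: 11-point dilutions.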
The nature of assay [5]: qHTS of pediatric cancer cell lines to identify multiple opportunities for drug repurposing: Primary screen for DAOY cells (AID 1347090). Also: nearly all actives have a fitted effect of over 55% in size. Also: potency is read from the fitted curve at half-maximal effect. Summed up:
(§1)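 Eight- or eleven-point concentration series, 48 h treatment at 37 degrees C in growth media; readout CellTiter-Glo luminescence. Potency and efficacy were taken from the concentration-response curves.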

Assay [6] is described as follows: qHTS of pediatric cancer cell lines to identify multiple opportunities for drug repurposing: Primary screen for SJ-GBM2 cells (AID 1347091). Also: potency is read from the fitted curve at half-maximal effect. Summed up:
as §1

Assay [7] in a line: qHTS of pediatric cancer cell lines to identify multiple opportunities for drug repurposing: Primary screen for A673 cells (AID 1347092). Also: nearly all actives have a fitted effect of over 45% in size. Also: potency is read from the fitted curve at half-maximal effect. Summed up: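 A673 cells (500-1,000 cells/well in growth media) were pre-incubated 5 h at 37 degrees C, then exposed to compounds for 48 h. Viability was read as CellTiter-Glo luminescence; concentration-response curves came directly from the primary screen.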

Assay [8] in a line: qHTS of pediatric cancer cell lines to identify multiple opportunities for drug repurposing: Primary screen for BT-37 cells (AID 1347094). Also: potency is read from the fitted curve at half-maximal effect. The method in brief: (§2)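 Primary screen of approved and investigational compounds on cells in growth media at 37 degrees C, 5% CO2. MIPE set at 11-point and NPC set at 8-point dilutions; viability scored by ATP-based luminescence at 48 hours.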

Assay [9] is described as follows: qHTS of pediatric cancer cell lines to identify multiple opportunities for drug repurposing: Primary screen for NB-EBc1 cells (AID 1347095). Also: potency is read from the fitted curve at half-maximal effect. Summed up:
as §2

A short description of assay [10]: qHTS of pediatric cancer cell lines to identify multiple opportunities for drug repurposing: Primary screen for SK-N-MC cells (AID 1347093). Also: potency is read from the fitted curve at half-maximal effect. Summed up:
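Metabolically active cells were quantified by ATP-dependent luminescence (CellTiter-Glo, 15 min at room temperature) following 48 h treatment. Cells had been plated at 500-1,000 per well and settled for 5 h beforehand.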

Chain of Tyrosine-protein phosphatase non-receptor type substrate 1 (Homo sapiens) + Leukocyte surface antigen CD47 (Homo sapiens) (P78324 whole entry, looked up, the tested form may be a part): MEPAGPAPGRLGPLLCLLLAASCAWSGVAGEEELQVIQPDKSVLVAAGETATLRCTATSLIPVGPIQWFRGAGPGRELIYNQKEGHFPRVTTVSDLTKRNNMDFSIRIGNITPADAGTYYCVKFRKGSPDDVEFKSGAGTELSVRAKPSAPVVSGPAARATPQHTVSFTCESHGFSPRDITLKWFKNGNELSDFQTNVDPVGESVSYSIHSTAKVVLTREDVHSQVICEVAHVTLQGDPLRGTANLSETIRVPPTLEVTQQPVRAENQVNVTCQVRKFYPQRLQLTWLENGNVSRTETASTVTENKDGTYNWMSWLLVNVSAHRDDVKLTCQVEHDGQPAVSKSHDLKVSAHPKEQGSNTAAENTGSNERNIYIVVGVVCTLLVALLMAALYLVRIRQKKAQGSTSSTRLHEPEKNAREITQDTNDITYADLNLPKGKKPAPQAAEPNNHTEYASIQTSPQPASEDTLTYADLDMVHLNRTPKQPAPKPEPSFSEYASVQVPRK
Chain of Tyrosine-protein phosphatase non-receptor type substrate 1 (Homo sapiens) + Leukocyte surface antigen CD47 (Homo sapiens) (Q08722 whole entry, looked up, the tested form may be a part): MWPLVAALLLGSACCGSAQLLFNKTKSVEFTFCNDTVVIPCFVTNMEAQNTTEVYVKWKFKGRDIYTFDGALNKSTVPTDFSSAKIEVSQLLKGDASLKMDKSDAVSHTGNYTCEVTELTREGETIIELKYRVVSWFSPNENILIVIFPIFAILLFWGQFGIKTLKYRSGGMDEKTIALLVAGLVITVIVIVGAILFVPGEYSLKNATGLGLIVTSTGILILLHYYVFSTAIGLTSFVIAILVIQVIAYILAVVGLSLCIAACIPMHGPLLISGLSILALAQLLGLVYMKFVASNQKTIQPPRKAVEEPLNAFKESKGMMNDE
Chain of Parathyroid hormone/parathyroid hormone-related peptide receptor (Homo sapiens) (Q03431 whole entry, looked up): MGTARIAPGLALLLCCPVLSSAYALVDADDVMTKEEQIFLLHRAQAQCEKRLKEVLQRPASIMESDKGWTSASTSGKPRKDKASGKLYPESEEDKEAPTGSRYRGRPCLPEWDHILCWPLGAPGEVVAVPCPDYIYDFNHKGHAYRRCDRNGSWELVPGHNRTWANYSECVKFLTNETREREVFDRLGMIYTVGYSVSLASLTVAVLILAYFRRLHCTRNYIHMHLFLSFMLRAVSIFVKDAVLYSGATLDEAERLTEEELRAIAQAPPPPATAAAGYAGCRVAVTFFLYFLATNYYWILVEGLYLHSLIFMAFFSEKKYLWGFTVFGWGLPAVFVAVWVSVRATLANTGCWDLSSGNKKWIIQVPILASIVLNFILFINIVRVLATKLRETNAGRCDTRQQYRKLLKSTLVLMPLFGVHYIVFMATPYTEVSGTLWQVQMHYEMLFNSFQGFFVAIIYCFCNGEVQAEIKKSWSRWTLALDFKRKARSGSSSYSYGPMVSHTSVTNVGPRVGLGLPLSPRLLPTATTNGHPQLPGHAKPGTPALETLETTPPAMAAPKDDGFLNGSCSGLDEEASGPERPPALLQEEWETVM

Regarding `NC(=O)c1cccc(N)c1`, the Potency entry in assay [1], in assay [4], in assay [5], in assay [6], in assay [7] and in [8] was “inactive” in each case. Also, the Potency result in assay [9] was “inactive”. Also, the outcome in assay [2] and in assay [3] was inactive.
As for `CCN1CCCC1CNC(=O)c1cc(S(N)(=O)=O)ccc1OC` (configuration not stated), the Potency result in assay [1], in [4], in assay [5], in [7], in assay [8] and in assay [9] was “inactive” in each case. Besides, the outcome in assay [2] and in [3] was inactive.
On to `COc1ncnc(NS(=O)(=O)c2ccc(N)cc2)c1OC`, for which the Potency result in [1], in assay [4], in assay [5], in assay [6], in [7] and in assay [10] was “inactive” throughout. Also, the Potency entry in assay [8] and in [9] was “inactive” throughout.
For `CC(C)Cn1cnc2c(N)nc3ccccc3c21`, the Potency result in assay [1], in assay [4] and in assay [5] was “inactive” each time.
`Cc1ccc(S(=O)(=O)N[C@@H](Cc2ccccc2)C(=O)CCl)cc1`: the Potency entry in [1] and in assay [4] was “inactive” each time. Besides, the outcome in [2] and in [3] was inactive. Also, the Potency in assay [6] was 9.35 µM (active); in assay [7] it was 14.8 µM (active); in assay [10] it was 7.43 µM (active); in assay [8], 24.3 µM (active); in assay [9], 16.6 µM (active).
For the compound `CNS(=O)(=O)CCc1ccc2[nH]cc(C3CCN(C)CC3)c2c1`, the Potency entry in assay [1], in assay [4] and in assay [5] was “inactive” throughout. Also, the result in assay [2] was inactive.
Regarding `CN1CCN(c2c(F)cc3c(=O)c(C(=O)O)cn(CCF)c3c2F)CC1`, the Potency entry in [1], in assay [4], in [5], in [6], in assay [7] and in assay [10] was “inactive” throughout. In addition, the Potency result in assay [8] and in [9] was “inactive” in each case.
With `CCCCS(=N)(=O)CCC(N)C(=O)O` (configuration not stated), the Potency result in assay [1], in assay [4], in assay [5], in assay [8] and in assay [9] was “inactive” throughout. In addition, the result in assay [2] and in [3] was inactive. Also, in assay [7], the Potency is 23.5 µM (active).
Take `NS(=O)(=O)c1cc2c(cc1Cl)NC(C(Cl)Cl)NS2(=O)=O` (configuration not stated): the Potency entry in assay [1], in assay [4], in assay [5], in assay [6], in assay [7] and in assay [10] was “inactive” each time. In addition, the Potency result in assay [8] and in assay [9] was “inactive” each time.
In the case of `Cc1cccc(Nc2ccncc2S(=O)(=O)NC(=O)NC(C)C)c1`, the Potency result in assay [1], in [4], in [5], in [6], in assay [7] and in assay [10] was “inactive” throughout. For the same compound, the Potency result in assay [8] and in assay [9] was “inactive” throughout.
As for `COc1ccc(C(=O)CC(=O)c2ccc(C(C)(C)C)cc2)cc1`, the Potency entry in [1] is “inactive”.
Consider `CC1=C(C(=O)O)N2C(=O)[C@@H](NC(=O)C(N)c3ccccc3)[C@H]2SC1` (some centres not stated), for which the Potency entry in [1], in assay [5], in assay [7], in [8] and in assay [9] was “inactive” throughout. Also, the compound was called inactive in [3].
On to `CCCc1nc(C)c2c(=O)[nH]c(-c3cc(S(=O)(=O)N4CCN(CC)CC4)ccc3OCC)nn12`, for which the Potency result in [1] was “inactive and 10.5 µM (active)”. In assay [4], the Potency entry was “inactive”.
Regarding `CC(C)NCC(O)c1ccc(NS(C)(=O)=O)cc1` (configuration not stated), the Potency result in assay [1], in assay [4], in assay [6], in [8] and in assay [9] was “inactive” each time. Besides, the outcome in assay [2] and in assay [3] was inactive. Also, the Potency in assay [10] was 10.5 µM (active).
In the case of `Nc1nc(N)c2nc(CNc3ccc(C(=O)NC(CCC(=O)O)C(=O)O)cc3)cnc2n1` (configuration not stated), the Potency result in [1] and in assay [5] was “inactive” throughout. Further, the result in assay [3] was inactive. For the same compound, the Potency in assay [6] was 0.0833 µM (active); in assay [10] it was 0.0166 µM (active); in assay [8], 0.0485 µM (active).
On to `Nc1nc(N)nc(-c2cc(Cl)ccc2Cl)n1`, for which the Potency result in assay [1], in assay [4], in [5], in assay [6], in assay [7] and in assay [10] was “inactive” in each case. Further, the Potency entry in [8] and in [9] was “inactive” each time.
Take `CN(Cc1cc(Br)cc(Br)c1N)C1CCCCC1`: the Potency entry in assay [1], in [4], in assay [5], in assay [6], in assay [7] and in assay [8] was “inactive” throughout.
With `COc1cc(NS(=O)(=O)c2ccc(N)cc2)nc(OC)n1`, the Potency entry in assay [1], in assay [4], in [5], in assay [6], in assay [7] and in assay [10] was “inactive” each time. The Potency entry in [8] and in assay [9] was “inactive” each time.
`CC(C)(C#N)c1cc(Cn2cncn2)cc(C(C)(C)C#N)c1`: the Potency entry in [1], in [4], in [5], in [6], in assay [7] and in assay [8] was “inactive” each time. Besides, the Potency result in [9] was “inactive”.
With `CCOC(=O)c1ccc(OC(=O)CCCCCN=C(N)N)cc1`, the Potency entry in assay [1], in assay [4], in assay [5], in assay [6], in assay [7] and in assay [10] was “inactive” throughout. Moreover, the Potency entry in assay [8] and in [9] was “inactive” each time.
Turning to `COC(c1ccccc1)(c1ccccc1)[C@H](Oc1nc(C)cc(C)n1)C(=O)O`, the Potency entry in [1], in assay [4], in assay [5], in [6], in [7] and in assay [8] was “inactive” each time. For the same compound, the Potency entry in [9] was “inactive”.
With `CC(C)OC(=O)C(C(=O)OC(C)C)=C1SC=CS1`, the Potency entry in [1], in assay [4], in [5], in assay [6], in [7] and in assay [10] was “inactive” each time. Further, the Potency result in [8] and in assay [9] was “inactive” in each case.
In the case of `CNC(=O)c1cc(Oc2ccc(NC(=O)Nc3ccc(Cl)c(C(F)(F)F)c3)cc2)ccn1`, the Potency entry in [1] and in assay [4] was “inactive” throughout. In addition, the Potency is 11.8 µM (active) in assay [5]; 8.33 µM (active) in assay [6]; 2.96 µM (active) in assay [7]; 21.7 µM (active) in [8]; 5.26 µM (active) in [9].
In the case of `C[C@@H]1CN(c2c(F)c(N)c3c(=O)c(C(=O)O)cn(C4CC4)c3c2F)C[C@H](C)N1`, the Potency result in assay [1], in assay [4], in assay [5], in [6], in assay [7] and in [8] was “inactive” throughout. Moreover, in [9], the Potency entry was “inactive”.

Values taken from PubChem BioAssay (NCATS).
